Assay results reported in publication PMC5540273 (PLoS ONE, 2017).

test system: FLT3; details: concentration: 1 μM, replicates: in singlicate; n = 1
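Further: KINOMEscan kinase panel screen.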

| Structure (SMILES) | %Inh [%] |
| --- | --- |
| O=C(NCCNc1ccnc(Nc2ccc(F)cc2)n1)c1cc2ccccc2s1 [GSK1379874] | 0 |
| Cc1nnc(-c2ccc3occ(-c4ccc(C(C)O)cc4)c3c2)o1 (stereo not shown) | 0 |
| NS(=O)(=O)CCc1cccc(Nc2nccc(-c3c(-c4cccc(NC(=O)c5c(F)cccc5F)c4)nn4ccccc34)n2)c1 [GSK336735] | 98.9 |
| NS(=O)(=O)c1cccc(-c2ccc3nccc(-c4cccc(S(N)(=O)=O)c4)c3c2)c1 [GW867253] | 0 |
| Cc1nnc(-c2ccc(C)c(-c3ccc(C(=O)Nc4ccc(NS(C)(=O)=O)cc4)cc3)c2)o1 [GW702865] | 0 |
| Cl.Nc1ncnc2occ(-c3ccc(NC(=O)Nc4cc(C(F)(F)F)ccc4F)cc3)c12 [SB-707548] | 99.4 |
| O=C(NCCCN1CCOCC1)c1cccc(Nc2nccc(Nc3ccc(Oc4ccccc4)cc3)n2)c1 [GW663929] | 90.7 |
| O=C(c1ccc(-c2cc(-c3c[nH]nc3-c3ccccn3)ccn2)cc1)N1CCOCC1 [GW812171] | 1 |
| CN1c2ccc(NCc3ccc(F)cc3)cc2-c2c(cnn2C)S1(=O)=O | 12 |
| Cc1nnc(-c2ccc3ncc(-c4ccc(S(C)=O)cc4)n3c2)o1 (stereo not shown) | 4 |
| COc1cc2ncn(-c3cc(OCc4sccc4Cl)c(C(N)=O)s3)c2cc1OC [GSK448459] | 31 |
| [2H]C([2H])(c1cccc(C(F)(F)F)c1C)n1ccn2c(=O)nc(N3CCOCC3)cc12 [GSK2336394] | 12 |
| Cl.Oc1cccc(Nc2ccnc3cc(-c4ccncc4)ccc23)c1 [GW494601] | 28 |
| CCc1nc(-c2cccc(C)c2)c(-c2ccnc(NCc3ccccc3)c2)s1 | 0 |
| CN(C(=O)c1ccc(-c2cc(-c3c[nH]nc3-c3ccccn3)ccn2)cc1)C1CCOCC1 [GW810083] | 8 |
| O=C(NOCC1CC1)c1ccc(F)c(F)c1Nc1ccc(I)cc1Cl | 0 |
| N#Cc1ccc(-c2cc(-c3c[nH]nc3-c3ccccn3)ccn2)cc1 [GW693028] | 0 |
| CN1c2ccc(CNc3ccc(F)cc3)cc2-c2c(cnn2C)S1(=O)=O | 36 |

| Structure (SMILES) | %Inh [%] |
| --- | --- |
| O=c1cc(N2CCOCC2)nc2n(Cc3cccc(C(F)(F)F)c3)ccn12 [GSK2297543] | 0 |
| O=C(NCCNc1ccnc(Nc2ccc(F)cc2)n1)Nc1ccccc1F [GSK1379880] | 0 |
| COc1cc2c(cc1OC[C@@H](O)CO)ncc1c3ccc(C#N)cc3[nH]c21 | 97.5 |
| CCCCCc1nc2c(N)ncnc2n1CCCCC [SKF-97255] | 0 |
| O=C(Nc1cccc(-c2nn3ncccc3c2-c2ccnc(Nc3cccc(C(F)(F)F)c3)n2)c1)c1c(F)cccc1F [GSK299495] | 41 |
| O=c1cc(N2CCOCC2)nc2n(Cc3cccc4ccccc34)ccn12 [GSK2333389] | 10 |
| Cc1c(Cn2c(C)nn3c(=O)cc(N4CCOC(C)C4)nc23)cccc1C(F)(F)F (stereo not shown) [GSK2344444] | 0 |
| O=C1NC(=O)C(N2CCc3ccccc32)=C1c1cccc(Cl)c1 [SB-408010] | 0 |
| N#Cc1c(N2CCOCC2)sc(-c2ccn[nH]2)c1-c1ccc(Cl)cc1 | 0 |
| Cn1cc(-c2ccc3c(c2)CCN3C(=O)Cc2ccccc2Cl)c2c(N)ncnc21 [GSK2608885] | 99.3 |
| COc1cc(Nc2nccc(N3CCC(NC(=O)c4cccc(NC(C)=O)c4)C3)n2)cc(OC)c1OC (stereo not shown) [GSK1379754] | 50 |
| COc1ccc(S(=O)(=O)NC2CCN(c3cc(C)nc(Nc4cccc(C#N)c4)n3)CC2)cc1.O=C(O)C(F)(F)F [GSK1653539] | 0 |
| COc1cc2c(cc1OCCN1CCN(C)CC1)ncc1c3ccc(C#N)cc3[nH]c21 | 98.6 |
| O=C(Nc1n[nH]c2cc(-c3cccc(F)c3)ccc12)C1CC1 [SB-735464] | 21 |
| Cc1cccc(-c2nc(Nc3ccc4ncsc4c3)c3ccccc3n2)n1 [GW867588] | 2 |
| Nc1nccc(-c2c(-c3ccc(F)cc3)ncn2C2CCN(CC(F)(F)F)CC2)n1 [SB-236560] | 18 |
| COc1ccc(Nc2nccc(N3CCC(NC(=O)Nc4cccc(C(C)=O)c4)C3)n2)cc1 (stereo not shown) [GSK1379731] | 34 |

test system: FLT4; details: concentration: 1 μM, replicates: in singlicate; n = 1

| Structure (SMILES) | %Inh [%] |
| --- | --- |
| O=C(NCCNc1ccnc(Nc2ccc(F)cc2)n1)c1cc2ccccc2s1 [GSK1379874] | 9 |
| Cc1nnc(-c2ccc3occ(-c4ccc(C(C)O)cc4)c3c2)o1 (stereo not shown) | 6 |
| NS(=O)(=O)CCc1cccc(Nc2nccc(-c3c(-c4cccc(NC(=O)c5c(F)cccc5F)c4)nn4ccccc34)n2)c1 [GSK336735] | 99.2 |
| NS(=O)(=O)c1cccc(-c2ccc3nccc(-c4cccc(S(N)(=O)=O)c4)c3c2)c1 [GW867253] | 0 |
| Cc1nnc(-c2ccc(C)c(-c3ccc(C(=O)Nc4ccc(NS(C)(=O)=O)cc4)cc3)c2)o1 [GW702865] | 8 |
| Cl.Nc1ncnc2occ(-c3ccc(NC(=O)Nc4cc(C(F)(F)F)ccc4F)cc3)c12 [SB-707548] | 100 |
| O=C(NCCCN1CCOCC1)c1cccc(Nc2nccc(Nc3ccc(Oc4ccccc4)cc3)n2)c1 [GW663929] | 4 |
| O=C(c1ccc(-c2cc(-c3c[nH]nc3-c3ccccn3)ccn2)cc1)N1CCOCC1 [GW812171] | 0 |
| CN1c2ccc(NCc3ccc(F)cc3)cc2-c2c(cnn2C)S1(=O)=O | 0 |
| Cc1nnc(-c2ccc3ncc(-c4ccc(S(C)=O)cc4)n3c2)o1 (stereo not shown) | 6 |
| COc1cc2ncn(-c3cc(OCc4sccc4Cl)c(C(N)=O)s3)c2cc1OC [GSK448459] | 67 |
| [2H]C([2H])(c1cccc(C(F)(F)F)c1C)n1ccn2c(=O)nc(N3CCOCC3)cc12 [GSK2336394] | 3 |
| Cl.Oc1cccc(Nc2ccnc3cc(-c4ccncc4)ccc23)c1 [GW494601] | 97.4 |
| CCc1nc(-c2cccc(C)c2)c(-c2ccnc(NCc3ccccc3)c2)s1 | 0 |
| CN(C(=O)c1ccc(-c2cc(-c3c[nH]nc3-c3ccccn3)ccn2)cc1)C1CCOCC1 [GW810083] | 0 |
| O=C(NOCC1CC1)c1ccc(F)c(F)c1Nc1ccc(I)cc1Cl | 1 |
| N#Cc1ccc(-c2cc(-c3c[nH]nc3-c3ccccn3)ccn2)cc1 [GW693028] | 0 |
| CN1c2ccc(CNc3ccc(F)cc3)cc2-c2c(cnn2C)S1(=O)=O | 0 |

| Structure (SMILES) | %Inh [%] |
| --- | --- |
| O=c1cc(N2CCOCC2)nc2n(Cc3cccc(C(F)(F)F)c3)ccn12 [GSK2297543] | 0 |
| O=C(NCCNc1ccnc(Nc2ccc(F)cc2)n1)Nc1ccccc1F [GSK1379880] | 0 |
| COc1cc2c(cc1OC[C@@H](O)CO)ncc1c3ccc(C#N)cc3[nH]c21 | 7 |
| CCCCCc1nc2c(N)ncnc2n1CCCCC [SKF-97255] | 0 |
| O=C(Nc1cccc(-c2nn3ncccc3c2-c2ccnc(Nc3cccc(C(F)(F)F)c3)n2)c1)c1c(F)cccc1F [GSK299495] | 40 |
| O=c1cc(N2CCOCC2)nc2n(Cc3cccc4ccccc34)ccn12 [GSK2333389] | 8 |
| Cc1c(Cn2c(C)nn3c(=O)cc(N4CCOC(C)C4)nc23)cccc1C(F)(F)F (stereo not shown) [GSK2344444] | 11 |
| O=C1NC(=O)C(N2CCc3ccccc32)=C1c1cccc(Cl)c1 [SB-408010] | 2 |
| N#Cc1c(N2CCOCC2)sc(-c2ccn[nH]2)c1-c1ccc(Cl)cc1 | 0 |
| Cn1cc(-c2ccc3c(c2)CCN3C(=O)Cc2ccccc2Cl)c2c(N)ncnc21 [GSK2608885] | 99.8 |
| COc1cc(Nc2nccc(N3CCC(NC(=O)c4cccc(NC(C)=O)c4)C3)n2)cc(OC)c1OC (stereo not shown) [GSK1379754] | 23 |
| COc1ccc(S(=O)(=O)NC2CCN(c3cc(C)nc(Nc4cccc(C#N)c4)n3)CC2)cc1.O=C(O)C(F)(F)F [GSK1653539] | 2 |
| COc1cc2c(cc1OCCN1CCN(C)CC1)ncc1c3ccc(C#N)cc3[nH]c21 | 0 |
| O=C(Nc1n[nH]c2cc(-c3cccc(F)c3)ccc12)C1CC1 [SB-735464] | 0 |
| Cc1cccc(-c2nc(Nc3ccc4ncsc4c3)c3ccccc3n2)n1 [GW867588] | 0 |
| Nc1nccc(-c2c(-c3ccc(F)cc3)ncn2C2CCN(CC(F)(F)F)CC2)n1 [SB-236560] | 21 |
| COc1ccc(Nc2nccc(N3CCC(NC(=O)Nc4cccc(C(C)=O)c4)C3)n2)cc1 (stereo not shown) [GSK1379731] | 4 |
